Screening data (PubChem)
IDH1 R132H inh – human IDH1 R132H inhibition; O75874; IDH1-R132H enzyme, NADPH consumption, diaphorase/resazurin fluorescence; Potency, µM (top dose mostly 76.6 µM), without a hit: at the top dose activity change, negative = inhibition, hits mostly inhibitors; 0.093% of 390,000 active; AID 602179; note: nearly all actives have a fitted effect of over 65% in size
Target sequence (O75874 whole entry R132H, stated change not applied): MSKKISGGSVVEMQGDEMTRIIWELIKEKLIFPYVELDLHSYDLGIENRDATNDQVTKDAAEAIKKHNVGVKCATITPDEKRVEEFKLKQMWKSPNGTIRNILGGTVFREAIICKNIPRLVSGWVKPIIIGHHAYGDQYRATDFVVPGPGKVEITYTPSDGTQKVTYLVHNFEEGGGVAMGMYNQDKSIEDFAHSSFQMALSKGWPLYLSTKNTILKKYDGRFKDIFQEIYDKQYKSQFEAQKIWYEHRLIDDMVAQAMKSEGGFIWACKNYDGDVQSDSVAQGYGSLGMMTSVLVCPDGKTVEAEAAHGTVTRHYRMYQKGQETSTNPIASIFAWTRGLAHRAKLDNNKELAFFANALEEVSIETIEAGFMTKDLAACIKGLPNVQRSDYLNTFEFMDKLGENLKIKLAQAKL
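IDH1-R132H (0.5 ug/mL dispensed) in pH 7.5 Tris buffer was preincubated 30 min with compound, then given a substrate mix of 0.016 mM NADPH and 2 mM alpha-KG for 80 min at room temperature; remaining NADPH was read by diaphorase/resazurin fluorescence.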
TrxR1 inh – blocks rat thioredoxin reductase 1; O89049; recombinant rTrxR1, NADPH fluorescence consumption, selenite substrate; Potency, µM (doses to about 114 µM), inactives show at the top dose activity change, negative = inhibition, most hits filed as inhibitors; 1% of 390,000 active; note: nearly all actives have a fitted effect of over 65% in size
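Rat TrxR1 (90 nM in the dispensed reagent) was pre-reduced with 400 uM NADPH for 5 min at room temperature, then incubated with compound for 15 min. After 400 uM selenite was added, NADPH fluorescence (Ex 340/Em 450 nm) was followed for 8 min.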
GLS inh – glutaminase GLS (human) inhibition. GLS enzymatic activity, qHTS titration. 0.21% of 410,000 active. O94925. Potency, µM (top dose mostly 45.5 µM), for inactives: at the top dose activity change, negative = inhibition, usual class: inhibitors. AID 624170
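Assay buffer: 45 mM KH2PO4 pH 8.2, 0.02% Tween-20. hKGA acts on L-glutamine (1 mM solution added); product glutamate is reported by an oxidase/peroxidase Amplex Red coupling, with fluorescence taken at baseline and 30 min.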
TrxR1 substrate – substrates of rat thioredoxin reductase 1 | O89049 | purified TrxR1 substrate turnover, NADPH consumption readout | Potency, µM (titrated, usually from 114 µM), without a hit: top-dose activity change, negative = substrate turnover | 0.01% of 390,000 active; note: nearly all actives have a fitted effect of over 50% in size
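Rat TrxR1, dispensed at 90 nM, was prereduced with 400 uM NADPH (final) for 5 min at ~22 deg C, then incubated with compound 15 min before 400 uM selenite. A first-read NADPH fluorescence drop versus no-compound background flagged substrates.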
Numbers without * were called inactive; i = inactive; ? = inconclusive; · = no result shown; [ ] = remark or other dose. Hits are enriched below; roughly 1.2% of the tested compounds scored in any of these assays. Calls come from the whole dose curve; as a rule, active = well fitted curve in the direction sought with a large enough effect; inconclusive = small, poorly fitted or top-dose-only effect, or another doubt; inactive = no such curve, though single readings can be large; an effect the other way counts as inactive or inconclusive. % is set by controls: 0 for no effect and ±100 for the full control effect; potency is the fitted concentration of half-maximal effect.

SMILES	IDH1 R132H inh	TrxR1 inh	GLS inh	TrxR1 substrate
COc1ccc(C2Nc3cccc4cccc(c34)N2)cc1	21%	?	23%	6%
C/C(CCc1oc2c(Br)cc(Br)cc2c1-c1ccc(C)o1)=N\O	0%	25µM*	-23%	4%
CCOc1ccc(S(=O)(=O)Nc2ccc(C(=O)N3CC(C)OC(C)C3)cc2)cc1 (stereo not drawn)	6%	-8%	2%	-14%
CC(=O)OCC(=O)[C@@]1(O)[C@H](C)C[C@H]2C3C[C@H](F)C4=CC(=O)C=CC4(C)C3[C@@H](O)CC21C (stereo partly drawn)	·	·	-1%	·
Cc1cccc(NCc2ccc(O)c3ncccc23)c1	8%	0.79µM*	4%	4%
CCOc1cc(CNc2ccc(O)cc2)ccc1OCc1ccc(Cl)cc1Cl	20%	28µM*	-12%	-21%
CCc1cccc(NC(=O)CCc2c(C)nc3c(-c4ccccc4)c(C)nn3c2C)c1	-10%	25%	-4%	7%
CC(=O)Nc1cc(-c2cccc(N)c2)cn2c(-c3ccccc3)cnc12	·	·	-9%	·
Oc1ccc(CNc2ccccc2)c2cccnc12	4%	?	12%	-4%
O=[N+]([O-])c1ccc(/C=N\NS(=O)(=O)c2ccc(F)cc2)o1	10%	32µM*	13%	-20%
CCCn1c(=O)c2sccc2n2c(CCCC(=O)NCCOC)nnc12	12%	15%	-10%	5%
Cc1cccc(CCNC(=O)C2CCN(c3nc4ccccc4nc3C(F)(F)F)CC2)c1	-17%	0%[57.1 µM]	-19%	-8%[57.1 µM]
CC=C1COC(C(=O)NCCOCCO)(C(F)(F)F)C=C1C=C(C)C (stereo not drawn)	·	3.5µM*	·	5%
CC[C@H]1OC(=O)[C@H](C)[C@@H](O[C@H]2C[C@@](C)(OC)[C@@H](O)[C@H](C)O2)[C@H](C)[C@@H](O[C@@H]2O[C@H](C)C[C@H](N(C)C)[C@H]2O)[C@](C)(O)C[C@H](C)C(=NOCOCCOC)[C@H](C)[C@@H](O)[C@]1(C)O	·	·	6%	·
Cc1ccc(NC(=O)c2nc(S(=O)(=O)Cc3ccccc3F)ncc2Cl)cc1	·	2.8µM*	·	9%
Cc1cc(=O)n(CC(=O)NCc2ccc(OC(C)C)cc2)c2c1c(C)nn2-c1cccc(F)c1	-14%	8%[57.1 µM]	-3%	-1%[57.1 µM]
O=C(NC(=S)Nc1ccc(S(=O)(=O)N2CCCC2)cc1)c1cccs1	-1%	20µM*	11%	-7%
Cc1ccc(CNC(=O)CSc2ccc(-c3ccco3)nn2)cc1	3%	?	3%	-12%
Cc1ccc(/C(O)=C2/C(=O)C(=O)N(CCN3CCOCC3)C2c2ccccn2)cc1 (stereo not drawn)	7%	?	-1%	-2%
CCN1CCN(C(c2ccccc2Cl)c2c(O)cc(C)n(Cc3ccco3)c2=O)CC1 (stereo not drawn)	-6%	8.9µM*	3%	3%[57.1 µM]
CCC(=O)OC1CCC2C3CCc4cc(O)ccc4C3CCC12C (stereo not drawn)	·	·	-4%	·
CCOC(=O)COc1ccc2c(C)c(CCN(CC)CC)c(=O)oc2c1	·	·	5%	·
Nc1cc(OC(=O)c2ccco2)nn1S(=O)(=O)c1ccc(F)cc1	-2%	7.1µM*	63%	-4%[57.1 µM]
CCCOc1ccc(C2C(C(=O)c3ccc(C)o3)=C(O)C(=O)N2CCN2CCOCC2)cc1OC (stereo not drawn)	4%	50µM*	-1%	-6%
COc1cc2cccc(OC)c(=O)c2c(O)c1OC	3%	18%	4%	-7%
SMILES	IDH1 R132H inh	TrxR1 inh	GLS inh	TrxR1 substrate
CCN1CCc2c(sc(NC(=S)NC(=O)c3ccccc3)c2C#N)C1	-3%	18µM*	43%	-8%
CCN(CC)CCCNc1oc(/C=C/c2ccc(OC)c(OC)c2)nc1C#N	2%	-17%	6%	42%
Cc1oc(-c2cccs2)nc1CS(=O)CC(=O)NCCCOC(C)C (stereo not drawn)	0%	13µM*	1%	1%
NS(=O)(=O)c1ccc(NC(=O)c2nc(S(=O)(=O)Cc3ccccc3F)ncc2Cl)cc1	·	3.5µM*	·	4%
CC(=O)Oc1cc(C(=O)OCC(=O)N2CCc3ccccc3C2)cc(OC(C)=O)c1OC(C)=O	0%	-42%	6.3µM*	10%[57.1 µM]
COc1ccc(S(=O)(=O)Nc2cc(Sc3ncn[nH]3)c(O)c3ccccc23)cc1	·	?	·	50µM*
CSc1nnc(NC(=O)c2nc(S(=O)(=O)Cc3ccccc3)ncc2Cl)s1	3%	32µM*	-7%	-8%
CCC1C(C#N)=C(SCC(N)=O)NC2=C1C(=O)CC(C)(C)C2 (stereo not drawn)	2%	4%[57.1 µM]	-29%	-4%[57.1 µM]
CCOC(=O)c1c(-c2ccccc2)csc1NC(=O)c1nc(S(=O)(=O)CC)ncc1Cl	-9%	3.2µM*	-7%	0%
CCOC(=O)c1sc(=NC(=O)c2ccc(F)cc2)n(C)c1C	14%	13%	3%	8%
COc1ccc(C(C)=O)cc1COC(=O)c1ccc2c(c1)OCO2	1%	?	-5%	15%[57.1 µM]
COC1=C(OC)C(=O)C(Sc2ccc3ccccc3c2)=CC1=O	14%	?	10µM*	10%[57.1 µM]
Cc1ccc(S(=O)(=O)c2ncccc2N)cc1	5%	17%[2.29 µM]	-17%	5%[2.29 µM]
CCNc1ccc2noc3c2c1C(=O)c1ccccc1-3	-7%	-5%[57.1 µM]	-19%	1%[57.1 µM]
O=[N+]([O-])c1cc(/C=N\Nc2nc(-c3ccccc3)cs2)ccc1O	20%	-2%[57.1 µM]	6%	1%[57.1 µM]
COC(=O)c1ccc(/C=C/c2c(-c3ccc(OC)cc3)oc3ccccc23)cc1	-6%	33%	0%	82%
CCOC(=O)/C(=C\c1ccc([N+](=O)[O-])o1)NC(=O)c1ccccc1	2%	7.9µM*	-4%	-1%
O=c1[nH]c(/C=C\c2ccc(O)c(O)c2)nc(O)c1[N+](=O)[O-]	0%	?	7.9µM*	?
Cc1ccc(CNC(=O)c2ccc3c(c2)NC(=O)C(CS(=O)(=O)Cc2cccc(F)c2)N3)cc1 (stereo not drawn)	-5%	-15%	-3%	1%
COc1ccc(C(C)=O)cc1COC(=O)c1ccc2c(c1)OCCO2	0%	56µM*	0%	-4%
CCN1CCOC(=O)C1CC(=O)Nc1ccc(Br)cc1 (stereo not drawn)	24%	71µM*	-4%	7%[11.4 µM]
O=c1c2ccccc2nc2n1CC/C2=C/N1CCN(c2cccc(C(F)(F)F)c2)CC1	7%	14µM*	-3%	-1%
COc1cccc(-n2c(SCC(N)=O)nc3c(oc4ccccc43)c2=O)c1	15%	14%	4%	2%
COc1cc(C(Nc2ccccn2)c2ccc3ccc(C)nc3c2O)cc(OC)c1O (stereo not drawn)	-15%	1.3µM*	15%	-6%
CC1(C)CC(=O)c2cc(C(=O)NCCc3ccccc3)c(=O)[nH]c2C1	·	-32%	·	13%
Oc1cc(O)c(CN2CCOCC2)cc1CN1CCOCC1	1%	11µM*	18%	-4%
CCCC(O)(CCN1CCOCC1)c1ccc(Br)cc1 (stereo not drawn)	9%	35µM*	·	-6%
